Measurements from ChEMBL document CHEMBL1201862, “PubChem BioAssay data set” (2004).
Among all 55,000 sequences or so, about 2,800 (5.1%) were called active. Rule as the data show it: active = GI50 up to about 1.1 µM and inactive = higher. Only a sample is shown. Potency and affinity values are given separately.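 Interpolation was linear, between the two tested concentrations surrounding the appropriate level; five concentrations were tested over 48 hours in 96-well plates. GI50 = concentration required for 50% inhibition of growth.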

Each substance was assayed on SK-MEL-2 (assay: NCI tumour cell line growth inhibition, 48 h).

Q: “[Bis(aminomethyl)pentamethylenesilane]tetrachloropaltinum(IV), CHEMBL2146204” was tested. Which GI50 did it give?
A: The GI50 was 5.71 µM.

Q: For “[Bis(aminomethyl)dimethylsilane]tetrachloroplatinum(IV), CHEMBL2146190”, which GI50 is on record?
A: The GI50 was 19.1 µM.

Q: How did the GI50 turn out when “[Bis(aminomethyl)tetramethylenesilane]dichloropaltinum(II), CHEMBL2146205” was run?
A: Its GI50 is 30.9 µM.

Q: How did the GI50 turn out when “[Bis(aminomethyl)dimethylsilane]dichloroplatinum (II), CHEMBL2146201” was run?
A: Its GI50 is 65.5 µM.

Q: For “[Bis(aminomethyl)ethylmethylsilane]tetrachloroplatinum(IV), CHEMBL2146192”, which GI50 is on record?
A: The GI50 was 5.5 µM.

Q: For CISPLATIN, CHEMBL11359, which GI50 is on record?
A: The GI50 was 5.07 µM.

Q: With “mu-(1,7-nanodiamine-N,N')bis-(cis-aminedichloroplatimum (II)), CHEMBL2146215” as the substance, how does the GI50 read?
A: Its GI50 is 38.9 µM.

Q: “[Bis(aminomethyl)tetramethylenesilane]tetrachloropaltinum(IV), CHEMBL2146189” was tested. Which GI50 did it give?
A: The GI50 was 6.64 µM.

Q: “[Bis(aminomethyl)diethylsilane]tetrachloroplatinum(IV), CHEMBL2146203” was tested. Which GI50 did it give?
A: Its GI50 is 3.1 µM.

Q: For “[Bis(aminomethyl)pentamethylenesilane]dichloropaltinum(II), CHEMBL2146202”, which GI50 is on record?
A: The GI50 was 7.57 µM.

Q: For “cis-Bis[[(trimethylsilyl)methyl]amino]tetrachloroplatinum(IV), CHEMBL2146191”, which GI50 is on record?
A: Its GI50 is 2.88 µM.
